Set-up in all cases: scale not given: direction of the effect not stated beside the values
The target in assay [1] is Protein translocase subunit SecA (Escherichia coli (strain K12)) (UniProt P10408). Put plainly: Assay to Identify E. coli SecA ATPase Inhibitors. It is filed as functional. The conditions noted are these: 30 µM.
Assay [2] deals with T1, Ubiquitin-activating enzyme e1, putative (Leishmania donovani (strain BPK282A1)) (UniProt E9BSI1).
T1 sequence (whole entry): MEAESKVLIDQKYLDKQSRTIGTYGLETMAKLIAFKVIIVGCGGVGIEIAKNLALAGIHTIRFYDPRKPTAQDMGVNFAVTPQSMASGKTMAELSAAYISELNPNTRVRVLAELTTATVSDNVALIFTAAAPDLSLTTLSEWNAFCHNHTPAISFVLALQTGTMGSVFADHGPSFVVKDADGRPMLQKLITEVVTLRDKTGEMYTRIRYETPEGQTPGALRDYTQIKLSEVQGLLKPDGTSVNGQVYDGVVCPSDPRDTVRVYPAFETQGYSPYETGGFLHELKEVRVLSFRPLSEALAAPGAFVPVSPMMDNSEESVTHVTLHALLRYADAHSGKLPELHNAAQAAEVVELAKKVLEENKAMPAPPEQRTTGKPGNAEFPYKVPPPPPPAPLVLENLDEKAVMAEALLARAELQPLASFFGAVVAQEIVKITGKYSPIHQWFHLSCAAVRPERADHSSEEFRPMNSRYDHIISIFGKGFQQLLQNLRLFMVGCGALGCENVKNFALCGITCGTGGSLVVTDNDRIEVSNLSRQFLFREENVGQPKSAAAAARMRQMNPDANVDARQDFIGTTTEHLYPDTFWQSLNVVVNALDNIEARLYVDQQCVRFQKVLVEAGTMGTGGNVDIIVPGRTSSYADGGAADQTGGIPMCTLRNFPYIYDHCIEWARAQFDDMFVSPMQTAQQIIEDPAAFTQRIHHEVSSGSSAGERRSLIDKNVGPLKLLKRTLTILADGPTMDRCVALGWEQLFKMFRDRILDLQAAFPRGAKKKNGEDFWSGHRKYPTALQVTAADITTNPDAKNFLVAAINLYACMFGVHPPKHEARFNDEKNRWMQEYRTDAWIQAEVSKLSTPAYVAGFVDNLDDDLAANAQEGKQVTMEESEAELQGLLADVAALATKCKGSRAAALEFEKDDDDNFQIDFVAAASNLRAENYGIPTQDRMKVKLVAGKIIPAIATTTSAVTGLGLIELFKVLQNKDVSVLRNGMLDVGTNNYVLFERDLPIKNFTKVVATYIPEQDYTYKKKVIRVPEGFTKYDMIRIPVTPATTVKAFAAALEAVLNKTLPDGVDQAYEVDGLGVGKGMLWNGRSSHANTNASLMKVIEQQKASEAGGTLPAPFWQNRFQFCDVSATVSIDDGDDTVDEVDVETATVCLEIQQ
The assay is described as follows: Leishmania donovani Ubiquitin Activating Enzyme (LdE1). Particulars: 30 µM. It is filed as functional.

The target of assay [3] is AMP-activated protein kinase, AMPK (Homo sapiens) (UniProt P54646+O43741+P54619+Q9UGJ0+Q9Y478+Q13131+Q9UGI9). The assay is described as follows: AMP-dependent Kinase enzyme assay. An in vitro enzyme assay that detects ADP turnover that is directly proportional to AMPK activity. This uses naive AMPK that is activated during the assay with MK-8722. It is filed as functional. Particulars: 30 µM.

For assay [4], the target named is Sialic acid-binding Ig-like lectin 9 (Homo sapiens) (UniProt Q9Y336). Put plainly: Hs-Siglec9 ALPHAscreen SOP 20170721. The conditions noted are these: 10 µM. (In general: Alpha assays give light when donor and acceptor beads are brought close together.)
A further assay relates to Trypanosoma cruzi. Put plainly: Trypanosoma cruzi phosphomannomutase and mannose-1-phosphate guanylyltransferase assay. In kind it is functional. The conditions noted are these: 10 µM.
Assay [5] deals with T2, Arginase-2, mitochondrial (Homo sapiens) (UniProt P78540).
T2 sequence (whole entry): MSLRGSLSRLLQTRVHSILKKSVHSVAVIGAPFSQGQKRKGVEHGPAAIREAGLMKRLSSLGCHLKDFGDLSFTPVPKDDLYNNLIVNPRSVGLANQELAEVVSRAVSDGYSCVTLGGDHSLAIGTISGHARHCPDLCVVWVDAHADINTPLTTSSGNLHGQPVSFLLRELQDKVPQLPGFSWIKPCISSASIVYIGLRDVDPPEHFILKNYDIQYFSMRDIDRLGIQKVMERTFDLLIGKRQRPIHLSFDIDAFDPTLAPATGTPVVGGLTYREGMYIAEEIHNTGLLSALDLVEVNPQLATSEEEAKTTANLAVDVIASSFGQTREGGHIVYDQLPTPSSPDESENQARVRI
The assay is described as follows: in vitro enzyme assay to detect the production of urea directly proportional to the activity of Arginase II. Also: in the data most compounds retested in dose-response had high values. In kind it is functional. Particulars: 33.3 µM.

The target of assay [6] is T3, Proteasome subunit beta (Trypanosoma cruzi) (UniProt O96673).
T3 sequence (whole entry): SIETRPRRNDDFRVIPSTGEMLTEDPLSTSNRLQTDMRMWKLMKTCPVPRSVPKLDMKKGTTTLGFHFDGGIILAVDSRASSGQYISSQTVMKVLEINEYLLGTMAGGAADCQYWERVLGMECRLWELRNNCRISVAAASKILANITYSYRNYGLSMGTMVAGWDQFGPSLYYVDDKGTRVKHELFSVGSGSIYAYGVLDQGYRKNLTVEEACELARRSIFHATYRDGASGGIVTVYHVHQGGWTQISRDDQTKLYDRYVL
The assay is described as follows: Trypanosoma cruzi proteasome chymotrypsin-like activity (TcProtChymo) assay. Also: in the data most compounds retested in dose-response had high values. It is filed as functional. The conditions noted are these: 9.37 µM.

The species named for another assay is Homo sapiens. Put plainly: To identify inhibition of the IFN signalling (Jak-Stat) pathway via expression of an eGFP reporter gene under the control of an IFN-stimulated response element (ISRE) containing MxA promoter. It is filed as functional. The conditions noted are these: 30 µM.
Assay [7] concerns the target T4, Tyrosyl-tRNA synthetase, putative (Trypanosoma cruzi (strain CL Brener)) (UniProt Q4DSP6).
T4 sequence (whole entry): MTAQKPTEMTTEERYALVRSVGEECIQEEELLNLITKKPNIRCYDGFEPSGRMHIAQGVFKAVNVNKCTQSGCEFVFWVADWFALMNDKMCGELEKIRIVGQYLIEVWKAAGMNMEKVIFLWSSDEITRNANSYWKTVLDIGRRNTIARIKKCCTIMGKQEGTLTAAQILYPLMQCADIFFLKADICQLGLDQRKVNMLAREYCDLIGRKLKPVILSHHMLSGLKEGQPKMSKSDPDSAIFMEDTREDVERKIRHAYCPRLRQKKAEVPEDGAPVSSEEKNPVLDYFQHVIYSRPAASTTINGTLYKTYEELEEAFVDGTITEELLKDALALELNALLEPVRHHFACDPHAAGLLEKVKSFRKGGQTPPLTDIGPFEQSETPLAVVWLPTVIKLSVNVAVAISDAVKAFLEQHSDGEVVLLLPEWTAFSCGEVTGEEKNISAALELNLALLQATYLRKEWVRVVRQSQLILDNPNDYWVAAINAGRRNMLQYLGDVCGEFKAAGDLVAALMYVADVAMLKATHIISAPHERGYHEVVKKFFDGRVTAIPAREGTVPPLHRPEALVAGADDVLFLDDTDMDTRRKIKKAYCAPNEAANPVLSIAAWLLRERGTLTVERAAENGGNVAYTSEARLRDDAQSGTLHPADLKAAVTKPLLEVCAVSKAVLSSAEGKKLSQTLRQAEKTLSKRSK
Put plainly: Trypanosoma cruzi tyrosyl tRNA synthetase (TcYRS) _High Tyrosine SOP. Also: in the data most compounds retested in dose-response had high values. In kind it is functional. Particulars: 30 µM.

In assay [8] the target is T4, Tyrosyl-tRNA synthetase, putative (Trypanosoma cruzi (strain CL Brener)). Put plainly: Trypanosoma cruzi tyrosyl tRNA synthetase (TcYRS) SOP. In kind it is functional. The conditions noted are these: 30 µM.
The target of assay [9] is Chromo domain-containing protein 1 (Saccharomyces cerevisiae (strain ATCC 204508 / S288c) (Baker's yeast)) (UniProt P32657). The assay is described as follows: ScCHD-1 Enzyme Inhibition Assay. Also: in the data most compounds retested in dose-response had high values. In kind it is functional. The conditions noted are these: 30 µM.

Each structure is given as a SMILES string. For some of these results: Potency and affinity values are given separately.

Chain of Sialic acid-binding Ig-like lectin 9 (Homo sapiens) (Q9Y336 whole entry): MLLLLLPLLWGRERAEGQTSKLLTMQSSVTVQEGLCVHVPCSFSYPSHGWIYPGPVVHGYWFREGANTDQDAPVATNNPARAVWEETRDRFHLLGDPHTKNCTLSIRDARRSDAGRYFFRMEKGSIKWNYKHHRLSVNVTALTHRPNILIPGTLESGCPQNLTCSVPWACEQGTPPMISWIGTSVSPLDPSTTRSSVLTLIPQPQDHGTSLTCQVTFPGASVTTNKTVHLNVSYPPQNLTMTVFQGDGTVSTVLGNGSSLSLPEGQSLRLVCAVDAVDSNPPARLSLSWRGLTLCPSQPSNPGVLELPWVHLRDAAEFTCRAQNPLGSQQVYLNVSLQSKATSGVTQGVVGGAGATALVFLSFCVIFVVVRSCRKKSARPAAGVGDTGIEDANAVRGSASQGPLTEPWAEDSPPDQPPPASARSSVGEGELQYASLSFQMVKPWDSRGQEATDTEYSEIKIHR
Chain of Protein translocase subunit SecA (Escherichia coli (strain K12)) (P10408 whole entry): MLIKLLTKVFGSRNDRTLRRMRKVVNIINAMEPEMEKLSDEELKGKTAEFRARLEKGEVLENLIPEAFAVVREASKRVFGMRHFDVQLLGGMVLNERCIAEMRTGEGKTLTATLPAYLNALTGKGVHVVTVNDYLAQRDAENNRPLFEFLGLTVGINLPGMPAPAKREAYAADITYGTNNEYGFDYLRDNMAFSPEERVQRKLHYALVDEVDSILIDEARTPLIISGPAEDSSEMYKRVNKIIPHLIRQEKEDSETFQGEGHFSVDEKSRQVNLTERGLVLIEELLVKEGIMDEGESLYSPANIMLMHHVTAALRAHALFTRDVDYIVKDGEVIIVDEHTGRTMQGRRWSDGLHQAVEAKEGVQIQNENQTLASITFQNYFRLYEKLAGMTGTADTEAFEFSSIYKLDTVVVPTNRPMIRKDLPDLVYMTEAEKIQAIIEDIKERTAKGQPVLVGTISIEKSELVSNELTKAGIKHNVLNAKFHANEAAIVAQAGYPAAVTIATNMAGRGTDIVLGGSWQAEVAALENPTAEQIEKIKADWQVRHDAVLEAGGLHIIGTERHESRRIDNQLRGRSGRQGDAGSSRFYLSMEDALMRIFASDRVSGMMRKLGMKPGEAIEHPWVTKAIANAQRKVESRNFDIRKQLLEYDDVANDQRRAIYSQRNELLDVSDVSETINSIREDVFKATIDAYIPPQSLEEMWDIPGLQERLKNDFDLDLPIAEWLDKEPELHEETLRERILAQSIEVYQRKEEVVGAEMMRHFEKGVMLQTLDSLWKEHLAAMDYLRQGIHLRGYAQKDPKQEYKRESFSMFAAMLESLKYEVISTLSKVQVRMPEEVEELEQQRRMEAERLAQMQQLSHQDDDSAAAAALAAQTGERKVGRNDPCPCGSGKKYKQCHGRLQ
Chain of Chromo domain-containing protein 1 (Saccharomyces cerevisiae (strain ATCC 204508 / S288c) (Baker's yeast)) (P32657 whole entry, the tested form may be a part): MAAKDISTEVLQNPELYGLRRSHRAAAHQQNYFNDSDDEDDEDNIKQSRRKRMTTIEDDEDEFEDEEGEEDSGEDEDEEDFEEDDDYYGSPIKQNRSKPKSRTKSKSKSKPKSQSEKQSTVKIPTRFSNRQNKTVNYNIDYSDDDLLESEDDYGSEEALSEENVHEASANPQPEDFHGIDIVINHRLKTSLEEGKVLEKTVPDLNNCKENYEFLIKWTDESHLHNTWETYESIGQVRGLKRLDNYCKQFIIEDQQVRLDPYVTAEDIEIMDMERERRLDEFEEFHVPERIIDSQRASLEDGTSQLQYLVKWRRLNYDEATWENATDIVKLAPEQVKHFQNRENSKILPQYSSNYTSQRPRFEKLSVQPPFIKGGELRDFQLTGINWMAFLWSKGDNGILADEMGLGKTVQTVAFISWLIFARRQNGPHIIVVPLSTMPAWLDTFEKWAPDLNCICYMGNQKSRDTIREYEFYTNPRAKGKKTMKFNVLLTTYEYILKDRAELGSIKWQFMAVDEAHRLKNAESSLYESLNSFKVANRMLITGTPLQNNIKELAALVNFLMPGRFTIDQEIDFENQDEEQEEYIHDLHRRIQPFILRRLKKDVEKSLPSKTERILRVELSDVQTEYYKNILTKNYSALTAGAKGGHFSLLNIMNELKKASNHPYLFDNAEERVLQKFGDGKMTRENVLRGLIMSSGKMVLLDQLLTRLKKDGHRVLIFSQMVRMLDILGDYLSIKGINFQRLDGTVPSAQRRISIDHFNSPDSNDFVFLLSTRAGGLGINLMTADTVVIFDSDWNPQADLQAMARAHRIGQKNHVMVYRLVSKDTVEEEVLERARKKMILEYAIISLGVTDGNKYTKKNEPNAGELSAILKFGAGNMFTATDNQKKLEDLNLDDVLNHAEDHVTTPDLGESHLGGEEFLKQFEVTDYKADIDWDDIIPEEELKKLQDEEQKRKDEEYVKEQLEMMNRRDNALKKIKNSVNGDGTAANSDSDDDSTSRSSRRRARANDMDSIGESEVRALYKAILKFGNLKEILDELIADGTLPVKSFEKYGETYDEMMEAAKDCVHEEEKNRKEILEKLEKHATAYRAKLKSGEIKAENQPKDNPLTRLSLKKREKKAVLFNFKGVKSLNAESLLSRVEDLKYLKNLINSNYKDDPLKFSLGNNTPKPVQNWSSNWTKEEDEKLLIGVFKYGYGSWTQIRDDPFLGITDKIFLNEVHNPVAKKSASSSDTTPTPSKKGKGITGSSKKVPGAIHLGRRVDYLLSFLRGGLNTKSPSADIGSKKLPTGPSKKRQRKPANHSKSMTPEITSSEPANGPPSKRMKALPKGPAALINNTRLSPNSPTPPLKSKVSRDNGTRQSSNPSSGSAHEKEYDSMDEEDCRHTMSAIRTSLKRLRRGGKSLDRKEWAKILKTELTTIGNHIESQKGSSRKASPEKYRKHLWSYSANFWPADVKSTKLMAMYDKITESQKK

Turning to `Cc1nc(CN2CCc3ncnc(-c4ccc(F)cc4)c3CC2)cs1`, the Percent Effect in [1] is -3.21%; in assay [2], 10.8%; in assay [3], 5.22%; in assay [4], -0.105%; with Trypanosoma cruzi, -1.66%; in assay [5] it was 9.87%. The Percent Effect in assay [6] is 18.4%; in the assay listed under Homo sapiens, -9.45%; in assay [7] it was 5.41%; in [8] it was 17.9%; in assay [9], -0.896%.
As for `CCc1cnc(CN(C(C)=O)C2CCN(CCc3cnn(C)c3)C2)o1` (stereo not drawn), the Percent Effect in assay [1] was -2.73%; in assay [2], 18.4%; in assay [3], -1.21%; in [4], -1.24%; in the assay on Trypanosoma cruzi, -1.21%; in [5], 2.16%. The Percent Effect in assay [6] is 9.56%; in the assay listed under Homo sapiens, -1.17%; in assay [7], 7.39%; in [8], 18.5%; in assay [9], -6.82%.
In the case of `CCn1cnnc1C1CCN(C(=O)c2ccc(Cl)s2)CC1`, the Percent Effect in [1] is -3.49%; in assay [2], 17.7%; in [3] it was 1.65%; in [4], 2.56%; in the assay on Trypanosoma cruzi, -0.661%; in [5], 2.66%. Moreover, the Percent Effect is 5.98% in assay [6]; -19.1% in the assay filed under Homo sapiens; 4.43% in [7]; 11.4% in assay [8]; -3.04% in [9].
On to `Cc1cccc(C(=O)NC2CCN(c3cnn(C)c3)C2=O)n1` (stereo not drawn), for which the Percent Effect in assay [1] is -4.94%; in assay [2], 16.2%; in [3], -3.39%; in [4], 24.3%; with Trypanosoma cruzi, 7.33%; in [5], 23.6%. For the same compound, the Percent Effect in [6] is 9.36%; in the assay listed under Homo sapiens, -7.64%; in assay [7] it was 3.23%; in [8], 13.6%; in [9], -10.2%.
On to `CC(C(=O)NCc1ccc(N2CCNC(=O)C2)cc1)n1cncn1` (stereo not drawn), for which the Percent Effect was -6.76% in [1]; 26% in [2]; -36.6% in assay [3]; 17.6% in assay [4]; 8.24% in the assay with Trypanosoma cruzi; 1.42% in assay [5]. Moreover, the Percent Effect in [6] is 5.57%; in the assay listed under Homo sapiens, 14.6%; in [7] it was 5.83%; in assay [8], 21.9%; in [9], -12.2%.
`CCCc1cc(=O)[nH]c2nnc(SCC(=O)NCc3ccc(C)cc3)n12`: the Percent Effect in assay [1] was -0.143%; in assay [2] it was 13.7%; in assay [3], -0.135%; in assay [4], 6.56%; in the assay on Trypanosoma cruzi, 3.33%; in assay [5], 13.6%. In addition, the Percent Effect is 20.2% in assay [6]; 16.9% in the assay filed under Homo sapiens; 6.45% in assay [7]; 17.5% in assay [8]; -7.5% in assay [9].
Regarding `Cc1nn(C)c(C)c1C1CCCN1C(=O)CCNc1ncccn1` (stereo not drawn), the Percent Effect is -5.59% in [1]; 18.4% in assay [2]; -8.92% in assay [3]; 11.3% in assay [4]; 5.32% in the assay with Trypanosoma cruzi; -8.63% in assay [5]. In addition, the Percent Effect in assay [6] is -1.1%; in the assay filed under Homo sapiens it was -2.96%; in assay [7] it was 3.45%; in assay [8], 18.5%; in [9] it was -4.96%.
Regarding `CC(C(=O)Nc1cccc(N2CCCCC2)c1)n1cncn1` (stereo not drawn), the Percent Effect in assay [1] was -7.36%; in assay [2], 13.5%; in assay [3] it was -9.41%; in [4], 28.7%; in the assay on Trypanosoma cruzi, 3.11%; in assay [5] it was -3.61%. For the same compound, the Percent Effect in assay [6] was 10.3%; in the assay filed under Homo sapiens, 0.641%; in [7] it was 5.42%; in assay [8], 23.5%; in [9], -10.9%.

For the origin of these results see ChEMBL document CHEMBL3988442, “University of Dundee, Small-Polar-MMV Screening Library” (2021).
